# The list is not random: actives were taken first. Their share in the collection is about 19%.
# HT1080 IDH1KD tx = HT-1080 IDH1 knockdown cell toxicity (counter line); AID 686971; 2% of 360,000 active; Potency, µM (titrated, usually from 46.1 µM), usual class: cytotoxic; HT-1080 IDH1 knockdown viability, ATP luminescence, 48 h
#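 % activity derives from luminescence (CellTiter-Glo), normalised to DMSO and no-cell wells. HT-1080-IDH1KD cells, 750/well, had 48 h compound exposure at 37 °C.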
# DT40 TDP1 CPT = growth inhibition of DT40 Tdp1-/-;hTDP1 cells with camptothecin (screen for TDP1 inhibitors); chicken DT40 Tdp1-/-;hTDP1 cells + 20 nM CPT, ATP luminescence, 48 h; Potency, µM (series often up to 46.2 µM), usual class: inhibitors; 12% of 420,000 active; also: nearly all actives have a fitted effect of over 55% in size
#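 Cell growth measured by CellTiter-Glo luminescence after a minimum 48 h, 37 C compound exposure with 20 nM CPT in Tdp1-knockout DT40 cells stably expressing hTDP1, seeded 400/well; qHTS titration format.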
# HT1080NT lethal = kills 2HG-producing HT-1080-NT fibrosarcoma cells; HT-1080-NT fibrosarcoma viability, CellTiter-Glo ATP luminescence, 48 h; Potency, µM (highest dose often 46.1 µM), actives largely listed as cytotoxic; 1.6% of 360,000 active;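 also: NT is the 2HG producing partner of a matched IDH1 knockdown line; nearly all actives have a fitted effect of over 55% in size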
#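 HT-1080-NT fibrosarcoma cells (2HG-overproducing), 750 cells/well in RPMI with 5% FBS, dosed after 2 h and incubated 48 h at 37C. CellTiter-Glo luminescence normalized to DMSO and no-cell wells; concentration-response curves fitted and classed.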
# IL-1B inflam inh = inflammasome signaling inhibition, IL-1 beta readout | THP-1 LPS/ATP IL-1B secretion, AlphaLISA, 16 h; stronger effect = lower value | 4.7% of 360,000 active | activity change, % at 57.5 µM | AID 743279; in the data active = activity change below about -50%; inconclusive = mostly about -30% to -49%
#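 THP-1 cells pretreated 1 hr with compounds (up to 57.5 uM final), then stimulated with LPS (250 ng/mL final) plus ATP (1.25 mM final); secreted IL-1B measured by AlphaLISA after 16 hr, decreased signal indicating inhibition.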
# ELG1 repair inh = inhibitors of ELG1-dependent DNA repair in HEK293T cells; Potency, µM (series often up to 46.1 µM), most hits filed as inhibitors; 2.3% of 330,000 active; HEK293T ELG1-luciferase reporter, luminescence, 16 h; DNA damage induced by 5-fluorouridine; also: nearly all actives have a fitted effect of over 55% in size
#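 Reporter activity after DNA damage by 5-fluorouridine is monitored. Compound-treated cells incubate 16 hr at 37 °C, then ONE-Glo is added for 30 min before luminescence reading.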
# DT40 TDP1 no CPT = qHTS for Inhibitors of human tyrosyl-DNA phosphodiesterase 1 (TDP1): qHTS in cells in absence of CPT. Potency, µM (titrated, usually from 46.2 µM), usual class: inhibitors. AID 686978, 2013. DT40 Tdp1-/- hTDP1 cells, no CPT, ATP luminescence, 48 h. 15% of 420,000 active; also: nearly all actives have a fitted effect of over 55% in size
#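 Chicken DT40 Tdp1-/- cells complemented with human TDP1, screened without camptothecin (DMSO vehicle only), 400 cells/well. Compounds pin-transferred, cells incubated at 37 °C for at least 48 hr. Growth read as ATP-dependent luminescence (CellTiter-Glo, 30 min at RT).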
# Hits are given with their value; 0 = inactive; ? = inconclusive; - = no result shown; [ ] = remark or other dose. Unless noted, calls follow the shape of the dose curve; as a rule, active = well fitted curve in the direction sought with a large enough effect; inconclusive = small, poorly fitted or top-dose-only effect, or another doubt; inactive = no such curve, though single readings can be large; an effect the other way counts as inactive or inconclusive.
SMILES,HT1080 IDH1KD tx,DT40 TDP1 CPT,HT1080NT lethal,IL-1B inflam inh,ELG1 repair inh,DT40 TDP1 no CPT
CCc1nc(SCC(=O)Nc2ccc3c(c2)OCCO3)c2oc3ccccc3c2n1,0,?,0,0,0,26µM
O=C(c1cc2nc(-c3ccc(F)cc3)cc(C(F)(F)F)n2n1)N1CCCCC1c1cccnc1 (stereo not given),18µM,13µM,?,-62,8.2µM,9.2µM
CC1(C(=O)Nc2cccc(C(F)(F)F)c2)Cc2c(-c3ccc4c(c3)OCO4)ccnc2O1 (stereo not given),?,?,?,0,-,18.4µM
CCc1ccc(NC(=O)CSC2=Nc3ccccc3C3=NC(CC(=O)NCc4ccc5c(c4)OCO5)C(=O)N23)cc1 (stereo not given),-,?,-,-,-,23.1µM
CCCNC(=S)Nc1ccccc1,0,0,0,0,0,0
CCCCOC(=O)Cn1c(=O)n(CC(=O)OCCCC)c2ccccc21,0[9.24 µM],0,0,0,0,0
NC(=O)c1cccc(-c2ccnc3c2CC(C(=O)NCc2cccc(Cl)c2)O3)c1 (stereo not given),9.2µM,16µM,?,0,-,15µM
O=C(CSC(=S)N1CCOCC1)Nc1ccc(S(=O)(=O)Nc2ncccn2)cc1,0,0,0,?,?,0
CCOC(=O)C1(C)CCCCCN1C(=O)c1csnn1 (stereo not given),0,0,0,0,-,0
CCCC[C@H]1COCCS(=O)(=O)N1Cc1ccc(C)cc1,0,?,0,-,0,25.9µM
CCCc1cc(=O)[nH]c(SCC(=O)Nc2sc3c(c2C#N)CCC(C)C3)n1 (stereo not given),0,0,0,0,0,0
CC(C)c1ccc(C(=O)N2CCCC(c3cc(C(=O)NCc4ccccc4)no3)C2)cc1 (stereo not given),?,13µM,0,0,-,15µM
O=C(OCCNc1ncc(C(F)(F)F)cc1Cl)c1ccc(S(=O)(=O)N2CCOCC2)cc1,0,0,0,0,0,0
COC(=O)N1CCC2(CC1)CN(C(=O)Nc1cccc(F)c1)C2,-,0,-,-,-,0
CCN(CC(=O)NC1CCS(=O)(=O)C1)C(=O)c1ccc(OC)c([N+](=O)[O-])c1 (stereo not given),0,0,0,0,0,0
COc1ccc(C2c3ccc4ccccc4c3Oc3ncn(CCCO)c(=N)c32)cc1OC (stereo not given),5.2µM,?,7.3µM,-55,0,21µM
CCOc1ccc(NC(=O)CCn2c(-c3ccc(F)cc3)cc(C(C)=O)c2C)cc1,-,21µM,-,-,-,23µM
CC1CCCN(C(=O)c2nn(C)c3c2CSc2ccccc2-3)C1 (stereo not given),0,0,0,0,?,0
CC(=O)c1c(C(C)=O)c(C)n(C(c2ccccc2)c2ccccc2)c1C,0,?,0,0,0,21µM
COc1ccc(C[C@@H]2OC3(C=CC(=O)C=C3)O[C@H]2Cc2ccc(OC)cc2)cc1,1.3µM,0.41µM,5.2µM,-77,-,0.37µM
COc1ccc(NC(=O)C2(C)Cc3c(-c4cccc(C(F)(F)F)c4)ccnc3O2)cn1 (stereo not given),?,5.2µM,?,0,-,2.9µM
O=C(O)C1=CC(c2ccc(Br)cc2)n2ncnc2N1 (stereo not given),-,0,-,-,-,0
COc1cc(C(O)c2nc(-c3cc(F)cc(F)c3)cs2)ccc1F (stereo not given),0,23µM,0,0,-,15µM
O=C(CS(=O)(=O)c1nc(-c2ccc(Cl)cc2)cn1-c1ccccc1)Nc1cccc(Cl)c1,-,23µM,-,-,-,?
COc1cc(CNCCSc2nnnn2C)cc(Br)c1OCc1ccc(F)cc1,?,?,?,-50,0,26µM
SMILES,HT1080 IDH1KD tx,DT40 TDP1 CPT,HT1080NT lethal,IL-1B inflam inh,ELG1 repair inh,DT40 TDP1 no CPT
COc1ccc(NC(=O)c2ccc3c(c2)c(C)c(C)n3Cc2ccc(F)cc2)cc1,-,5.17µM,-,-,-,4.61µM
COc1ccc(N2C(=O)CC(Sc3nccc(C)n3)C2=O)c(OC)c1 (stereo not given),0,?,0,0,-,?
Nc1ccn([C@@H]2O[C@H](C(=O)N[C@H](CO)c3ccccc3)[C@@H](O)[C@H]2O)c(=O)n1,0,0,0,0,-,0
Cc1c(CCC(=O)NCCCn2ccnc2)c(=O)oc2cc3oc4c(c3cc12)CCCC4,0,9.2µM,?,?,0,10.3µM
Cc1nc(-c2nnc(SCC(=O)Nc3ccc(Cl)cc3)n2C)cs1,?,0,?,0,0,0
Cc1oc(-c2ccc(Cl)cc2)nc1CN1CCCC(C(=O)N2CCOCC2)C1 (stereo not given),0,?,0,0,0,?
Cc1cc(-c2ccnc(-n3ncc(C(=O)NCc4cccnc4)c3C3CC3)n2)c(C)s1,-,0[9.04 µM],-,-,-,?
O=C(CSc1nc(-c2cccs2)cc(C(F)(F)F)n1)Nc1cc(OCC(F)(F)C(F)F)cc([N+](=O)[O-])c1,?,8.2µM,?,0,?,12µM
Cc1cccc(NC(=S)N/N=C/c2ccc(Cl)c([N+](=O)[O-])c2)c1,0,?,?,0,0,?
COc1ccc(-c2[nH]ncc2-c2ccc(Cl)cc2)c(O)c1,?,0,?,0,-,?
CCn1c(CNC(=O)c2ccc(Cl)cc2)nnc1SCC(=O)N1CCOCC1,0,0,0,0,0,0
C[C@H](CO)N1C[C@H](C)[C@H](CN(C)C(=O)c2ccccc2)Oc2cc(Br)ccc2S1(=O)=O,0,0,0,0,-,0
N#Cc1ccc(CSc2nnc(-c3ccccn3)n2-c2ccccc2)cc1,0,?,0,0,0,?
CC(C)(C)C(=O)/C(=C/c1ccc(Cl)cc1)n1cncn1,0,5.8µM,16.4µM,-97.0,?,5.17µM
CCCN(CCC)c1cc(C)nc2nc(-c3ccc(C(C)(C)C)cc3)nn12,-,0,-,-,-,0
CCn1cc([N+](=O)[O-])c(C(=O)Nc2nc(-c3ccc(C)c(C)c3)c(C)s2)n1,10µM,?,?,0,0,0
CCOc1ccc(/C=C/c2ccc3ccccc3[n+]2C)cc1OCC,-,4µM,-,-,-,2µM
C[C@@H]1CN([C@@H](C)CO)C(=O)CCCn2nncc2CO[C@@H]1CN(C)C(=O)Nc1cccc(Oc2ccccn2)c1,0,0,0,0,-,0
COC(=O)c1cnc(SCc2ccc([N+](=O)[O-])cc2)n1C,0,0,0,0,0,0
Cc1ccc(N/N=C/c2ccc(N3CCOCC3)cc2)cc1C,0,23µM,0,0,?,?

# Screening data: PubChem, National Center for Advancing Translational Sciences (NCATS)
